UBC13 inh: inhibitors of human UBC13 polyubiquitin chain formation; P61088; TR-FRET; inhibition, % at 20 µM; actives 0.47% (n = 330,000); in the data active = inhibition above about 45%, passing the limit was not always enough; inconclusive = no clear call, values can overlap the other calls
Target sequence (P61088 whole entry, looked up): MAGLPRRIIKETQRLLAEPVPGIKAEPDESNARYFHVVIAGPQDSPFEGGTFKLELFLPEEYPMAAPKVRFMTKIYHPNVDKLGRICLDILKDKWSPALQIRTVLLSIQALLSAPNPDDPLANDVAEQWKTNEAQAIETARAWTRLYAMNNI
NR3A LBD binder: modulators (binders) of human NR3A ligand-binding domain; actives 2.5% (n = 340,000); Tm shift relative to glycine control, % at 25 µM; NR3A LBD differential scanning fluorimetry, Tm shift; 0% = protein alone, 100% = glycine-bound protein;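 active = melting temperature shift of at least 10% of the positive control shift, at one fixed dose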
SUMO HTRF inh: SUMOylation inhibition; P63279; HTRF SUMOylation assay, SAE1/SAE2 + UBC9, in vitro; inhibition, % at 35 µM; actives 0.36% (n = 290,000); in the data active = inhibition above about 50%, passing the limit was not always enough; inconclusive = no clear call, values can overlap the other calls
Target sequence (P63279 whole entry, looked up): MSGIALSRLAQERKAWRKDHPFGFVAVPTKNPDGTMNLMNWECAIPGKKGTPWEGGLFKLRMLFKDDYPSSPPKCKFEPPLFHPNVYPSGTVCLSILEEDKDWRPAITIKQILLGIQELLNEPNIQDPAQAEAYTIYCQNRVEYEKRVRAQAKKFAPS
HGIII-sPLA2 inh: Inhibits HGIII-sPLA2 liposome hydrolysis, primary screen; Q9NZ20; QFRET BODIPY PC-A2 liposome hydrolysis, fluorescence; inhibition, % at 12.2 µM; actives 0.56% (n = 370,000); AID 743126;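 active = inhibition above mean plus 3 SD of compounds lying within the high and low control bounds, cut at about 19% in these data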;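 note: 0% = median of test compound wells and 100% = no enzyme DMSO wells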
hGIII sPLA2 conf: human GIII-sPLA2 inhibition, confirmation. inhibition, % at 12.2 µM. recombinant hGIII-sPLA2, BODIPY PC-A2 QFRET fluorescence. actives 34% (n = 2,000). shares compounds with HGIII-sPLA2 inh;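 active = mean inhibition across triplicates above the hit cutoff set in the earlier primary screen, cut at about 19% in these data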;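 note: 0% = enzyme with DMSO and 100% = DMSO wells lacking enzyme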
535nm interf: counter-screen for HGIII-sPLA2 inhibitors: 535nm fluorescence interference; BODIPY FL product fluorescence interference, QFRET; shares compounds with HGIII-sPLA2 inh; inhibition, % at 12.2 µM; actives 8.5% (n = 2,000);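 active = average inhibition above the solvent-only control mean plus 3 SD, cut at about 6% in these data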;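 note: 0% = DMSO with substrate plus product and 100% = DMSO with substrate alone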
535nm interf DR: interferes with 535nm fluorescence in dose response counter-screen; shares compounds with HGIII-sPLA2 inh; AID 743455; BODIPY FL product fluorescence interference, cell-free; 240 tested, under 10 active; IC50, µM;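 active = IC50 at or below 10 µM; inactive = IC50 above 10 µM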
* = called active by the depositor; ? = inconclusive; . = no result given. Sampled rows, rich in hits. Any-hit rate of the full collection: about 3.3%.

SMILES	UBC13 inh	NR3A LBD binder	SUMO HTRF inh	HGIII-sPLA2 inh	hGIII sPLA2 conf	535nm interf	others
Cc1cc(C)nc(N/N=C/c2cccc3ccccc23)n1	-0.4	-0.6	-31.4	19.2*	-3.2	-1.7
Cc1ccc(NC(=O)NNC(=O)c2cc3ccccc3cc2O)cc1C	-4.4	6.5	46.2	28.2*	26.1*	3.1
COCCNc1nc(NCc2ccccc2OC)c2sccc2n1	.	.	.	-6.9	.	.
CC(C)(C)c1cc(-c2n[nH]c(=S)n2-c2ccc(Cl)cc2)n[nH]1	3.7	-0.5	21.7	20.8*	27.0*	4.1
CCCOC(=O)CCCCC1SCC(NC(=O)OC)C1NC(=O)OC (stereo not given)	-2.0	-2.3	17.5	19.6*	-2.2	-9.0
O=S1(=O)c2c(cccc2N2CCSCC2)Oc2ccccc2CN1Cc1cn(Cc2ccc(Cl)cc2)nn1	.	.	.	-2.4	.	.
COc1ccc(-c2c(C#N)c(SCC(N)=O)nc3c2CCCC3)cc1	13.7	0.7	-214.3	19.8*	19.6*	-6.8
CCOC(=O)[C@@]12CN(C(=O)OC(C)(C)C)CC=C1N(Cc1ccc(OC)cc1)C(=O)[C@H]2CC(=O)NCc1cccc2ccccc12	.	.	.	-6.5	.	.
Cc1ccc(NC(=O)CCN2CCN(CCO)CC2)cc1Br	4.6	-3.1	3.2	22.8*	-5.5	-2.9
CCOc1ccc(-c2c(C(=O)N/N=C/c3ccccc3)nnn2-c2nonc2N)cc1	3.9	-1.0	19.8	-9.9	.	.
COc1ccc(CC(N)c2csc(NC(=O)c3cc(C(C)(C)C)nn3Cc3ccccc3)n2)cc1 (stereo not given)	.	.	.	24.1*	4.3	-4.6
COc1ccc(C2Nc3ccccc3C(=O)N2Cc2ccco2)cc1COc1c(C)cc(NC(C)=O)cc1C (stereo not given)	.	.	.	-3.5	.	.
COc1ccc(C(=O)c2[nH]c(N)c(C(N)=O)c2-c2ccc(OC)c(OC)c2)cc1	.	.	.	1.3	.	.
CC(C)(C)NC(=O)N1CCC(CO)(Cc2ccccc2Cl)CC1	21.2	-0.4	5.2	1.2	.	.
CC(=O)N1CCN(c2cc(-c3ccco3)nc3cc(-c4ccccc4)nn23)CC1	.	.	.	7.8	.	.
COc1cc(C(CCN2CCCC2)c2c(OC)cc(OC)c3c(C)cc(=O)oc23)cc(OC)c1OC (stereo not given)	12.7	-1.1	2.4	-5.5	.	.
O=C1C(=Cc2cccc(Cl)c2)CCc2ccccc21	.	.	.	20.8*	-1.3	-2.6
c1cc2c3c(cccc3c1)NC1(CCCC1)N2	.	-4.3	.	23.8*	19.8*	2.9
Cc1cccc(/C=N/NC(=O)c2c(-c3ccccc3)noc2C)c1O	-10.8	-6.8	-14.3	33.9*	15.5	-1.5
CC1CN(c2ccc([N+](=O)[O-])c(NCCOc3ccccc3)c2)CCN1 (stereo not given)	-21.8	1.8	7.5	39.1*	10.4	-25.3
Cn1c(CSCc2ccccc2)n[nH]c1=S	-3.8	3.5	-5.7	31.7*	7.0	-0.3
O=C(CCc1nnc(-c2ccccc2)o1)NC1CCCCC1	3.5	-1.3	0.3	19.3*	5.6	-5.2
CNS(=O)(=O)c1cccc(C(=O)OCc2csc(-c3ccccc3)n2)c1	-4.6	-18.5	-32.0	-42.4	.	.
S=C(Nc1ccccc1Cl)Nc1ccc(Cl)cc1Cl	-1.5	-0.4	2.7	-1.0	.	.
O=C(c1ccc(F)cc1)n1ccc2ccc(-c3ccc4ccn(Cc5ccccc5)c4c3)cc21	.	.	.	4.7	.	.
SMILES	UBC13 inh	NR3A LBD binder	SUMO HTRF inh	HGIII-sPLA2 inh	hGIII sPLA2 conf	535nm interf	others
O=C(c1cc(F)ccc1F)N1CCCC(c2nc(-c3cccs3)no2)C1 (stereo not given)	.	.	.	-4.5	.	.
O=C(C1CCC1)N1CCc2cc(S(=O)(=O)C3CCN(Cc4ccc(F)cc4)CC3)ccc21	.	.	.	10.5	.	.
O=C(COc1ccccc1O)NCCN1CCOCC1	-10.1	0.8	-5.4	19.7*	11.6	-2.2
Cc1ccc([N+](=O)[O-])c(-c2n[nH]c(=S)n2-c2cccc(Cl)c2)c1	0.9	2.8	-1.9	31.4*	22.5*	6.6*
COc1cc(/C=N/N2C(=O)c3ccccc3C2=O)ccc1O	-9.2	7.1	5.7	17.4	.	.
COC(=O)[C@]12C[C@H](CC(=O)N3CCN(C(=O)c4ccco4)CC3)C(=O)N(Cc3ccco3)C1=C[C@H](COCc1ccccc1)O[C@@H]2C	.	.	.	-0.8	.	.
Cc1ccc(C2CC2C(=O)NNC(=S)Nc2ccc(Cl)cc2)cc1 (stereo not given)	-18.3	11.7*	-142.8	20.7*	8.7	11.6*
CCNC(=S)NNC(=S)NCc1ccccc1	9.0	-2.4	6.4	21.2*	39.2*	-2.8	535nm interf DR=>122
COc1ccc(-c2c(C(=O)c3ccccc3)[nH]c(N)c2C(=O)c2ccc(Br)cc2)cc1OC	.	.	.	25.7*	19.9*	-1.6
CC(NC(=O)/C(C#N)=C/c1ccco1)c1ccccc1 (stereo not given)	-9.7	-2.1	-14.5	19.6*	-0.1	-2.7
CN(Cc1ccccc1)C(=O)c1csc([C@@H]2O[C@H](CO)[C@@H](O)[C@H]2O)n1	.	.	.	19.6*	-5.9	-3.6
CCOC(=O)C1=C(COC(=O)c2cccc(Br)c2)NC(=O)NC1C (stereo not given)	0.7	-1.3	.	-0.3	.	.
O=C(NNC(=S)NCc1ccccc1)c1ccccc1OC(F)F	1.0	-1.0	4.8	19.9*	30.9*	2.9	535nm interf DR=>122
COC(=O)[C@]12C[C@H](CC(=O)NCc3ccccc3)C(=O)N(Cc3ccc(Cl)cc3Cl)C1=C[C@H](C(C)(C)C)O[C@@H]2C	.	.	.	-13.1	.	.
S=C(N/N=C/c1cccs1)NC1CC2CCC1C2 (stereo not given)	-2.7	-3.7	-13.9	27.6*	36.2*	2.6	535nm interf DR=>122
CC(CSc1nnnn1-c1ccccc1)Cn1c(N2CCCC2)nc2c1c(=O)[nH]c(=O)n2C (stereo not given)	-2.2	-5.4	-0.6	20.8*	-0.3	-20.8
C[C@H]1[C@@H](OC(=O)NCc2ccco2)CC[C@@]23CCCN2C(=O)CCC[C@@H]13	.	.	.	11.9	.	.
O=C(N/N=C/c1cn(-c2ccccc2)nc1-c1cc2ccccc2o1)c1ccccc1Br	0.9	4.6	3.8	18.2	.	.
Cc1cc(C(=O)O)c(CSc2ncn[nH]2)o1	-5.5	-0.3	-7.0	20.8*	0.1	-5.2
CCOc1cccc(/C=N/NC(=O)c2ccc3c(c2)OCCO3)c1O	-10.2	-10.2	-12.2	-11.1	.	.
O=C(CN1CCOCC1)Nc1ccc(-c2nc3ccccc3[nH]2)cc1	12.1	-6.8	7.2	0.7	.	.
COC(=O)Cc1ccc(NC(=O)c2ccc3c(c2)C(=O)N(CC2CCCO2)C3=O)cc1 (stereo not given)	-8.1	1.1	5.8	-0.1	.	.
C/C(=N\NC(=O)c1nnn(-c2nonc2N)c1-c1ccccc1)c1ccccc1O	3.8	-3.0	19.6	26.4*	30.4*	1.6	535nm interf DR=>122
CCC1(CC)Cc2ccccc2C(CC(=O)N2CCOCC2)=N1	3.9	-14.8	-3.6	19.6*	18.6	-10.3
CC1(C)Cc2nc(Cl)c(C#N)cc2CO1	5.0	-1.9	5.5	-1.6	.	.
Cc1ccccc1N1CCN(C(=S)c2ccccc2)CC1	5.9	0.3	1.1	21.1*	10.4	-3.4
